Source: the supplement of paper PMC6555819

How the values were obtained:
Experiment in all cases: PBM binding z-score (relative to random genomic background probes); higher = stronger binding; sequences stand for … in GC…GCGATTGACAGCGTAGAATGAAGG
[1] = test system: FXR:RXRa (NR concentration 270 nM, RXRa partner concentration 90 nM)
Procedure, shortened: (§1)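 Binding z-scores take random background probes as their reference. They come from custom Agilent 4×180K protein-binding microarrays incubated 1 h with ligand-free nuclear receptor dimers, with antibodies against each partner (one per run) detecting binding. Scanned fluorescence was regression-normalized.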

[2] = test system: LXRa:RXRa (NR concentration 270 nM, RXRa partner concentration 90 nM)
Procedure, shortened: as §1

[3] = test system: LXRa homodimer (NR concentration 270 nM)
Procedure, shortened: as §1

[4] = test system: LXRb:RXRa (NR concentration 270 nM, RXRa partner concentration 90 nM)
Procedure, shortened: as §1

[5] = test system: LXRb homodimer (NR concentration 270 nM)
Procedure, shortened: as §1

[6] = test system: PPARa:RXRa (NR concentration 270 nM, RXRa partner concentration 90 nM)
Procedure, shortened: as §1

[7] = test system: PPARg:RXRa (NR concentration 180 nM, RXRa partner concentration 90 nM)
Procedure, shortened: as §1

[8] = test system: PPARg:RXRa 270nM:90nM, anti-RXR (NR concentration 270 nM, RXRa partner concentration 90 nM)
Procedure, shortened: as §1

[9] = test system: PPARg:RXRa 30nM:10nM, anti-RXR (NR concentration 30 nM, RXRa partner concentration 10 nM)
Procedure, shortened: as §1

[10] = test system: PPARg:RXRa 90nM:30nM, anti-RXR (NR concentration 90 nM, RXRa partner concentration 30 nM)
Procedure, shortened: as §1

[11] = test system: PPARg:RXRa DBDmut IVT, anti-RXR (DBD mutation: RXRa K156A/R161A, NR concentration 270 nM, RXRa partner concentration 90 nM)
Procedure, shortened: as §1

[12] = test system: PPARg:RXRa IVT, anti-PPARg (NR concentration 270 nM, RXRa partner concentration 90 nM)
Procedure, shortened: as §1

[13] = test system: PPARg DBDmut:RXRa IVT, anti-PPARg (DBD mutation: PPARg1 K132A/R137A, NR concentration 270 nM, RXRa partner concentration 90 nM)
Procedure, shortened: as §1

[14] = test system: PPARg DBDmut IVT, anti-PPARg (DBD mutation: PPARg1 K132A/R137A, NR concentration 270 nM)
Procedure, shortened: as §1

[15] = test system: PPARg homodimer (NR concentration 180 nM)
Procedure, shortened: as §1

[16] = test system: PXR:RXRa (NR concentration 270 nM, RXRa partner concentration 90 nM)
Procedure, shortened: as §1

[17] = test system: PXR homodimer (NR concentration 270 nM)
Procedure, shortened: as §1

[18] = test system: RARa:RXR (NR concentration 270 nM, RXRa partner concentration 90 nM)
Procedure, shortened: as §1

[19] = test system: RARa homodimer (NR concentration 270 nM)
Procedure, shortened: as §1

[20] = test system: RARb:RXRa (NR concentration 270 nM, RXRa partner concentration 90 nM)
Procedure, shortened: as §1

Sequence | PBM binding z-score [1] | PBM binding z-score [2] | PBM binding z-score [3] | PBM binding z-score [4] | PBM binding z-score [5] | PBM binding z-score [6] | PBM binding z-score [7] | PBM binding z-score [8] | PBM binding z-score [9] | PBM binding z-score [10] | PBM binding z-score [11] | PBM binding z-score [12] | PBM binding z-score [13] | PBM binding z-score [14] | PBM binding z-score [15] | PBM binding z-score [16] | PBM binding z-score [17] | PBM binding z-score [18] | PBM binding z-score [19] | PBM binding z-score [20]
CAGCCTAGGTCTGGGCCAGTATAGGAGGAACGTT | -0.847 | -0.864 | -0.89 | -1.05 | -1.28 | -0.798 | -0.286 | -0.953 | -0.869 | -0.961 | -0.647 | -0.716 | -1.17 | -1.97 | -0.842 | -0.944 | -0.644 | -0.724 | -0.886 | -0.54
ACTATTAGTTGACTTAGCGCAACCGATACGACGC | -0.246 | -0.156 | 0.033 | -0.0894 | 0.667 | -0.285 | 0.811 | 0.137 | 0.148 | 0.0233 | 0.0649 | 0.107 | 1.97 | 1.39 | -0.0684 | -0.103 | 0.0644 | -0.262 | 0.57 | 0.104
CCGACTGGGGCATAAGTTTACCATAAGCCAGCCC | -0.352 | -0.207 | -0.448 | -0.337 | -0.91 | 0.222 | 1.66 | 2.44 | 0.241 | 1.74 | 3.09 | 2.55 | -0.897 | -1.31 | 0.107 | -0.336 | -0.547 | -0.262 | -0.566 | 0.68
TATACAGCGTCAAAGGCCAGAGTACGAATGTCGA | -0.579 | -0.473 | -0.358 | -0.616 | -0.382 | 0.0937 | 1.16 | 1.62 | 0.56 | 1.13 | -0.701 | 0.258 | -0.154 | 0.515 | -0.844 | -0.442 | -0.0905 | -0.513 | -0.705 | 0.524
CAGCCCAGGTCAGGGCCAGTATAGGAGGAACGTT | 2.46 | 1.34 | -0.516 | 1.01 | -0.951 | 2.27 | 0.962 | 0.716 | -0.353 | 0.469 | 0.375 | 1.26 | -1.13 | -1.33 | 0.907 | 0.95 | 0.194 | 1.49 | -0.138 | 3.45
CAAACTAGGTGACGAAAGGTCAAAGTCGAATGAC | 5.48 | 6.5 | 5.58 | 5.5 | 2.04 | 6.16 | 8.73 | 7.47 | 4.53 | 7.2 | 8.02 | 7.93 | 1.7 | 2.14 | 4.87 | 5.93 | 1.38 | 6.62 | 1.88 | 4.82
TCGAGCAGGCCAGAGGGTCACTCAAGAGGTACGG | 0.628 | 0.741 | -0.581 | 1.11 | -1.33 | 2.24 | 1.04 | 1.6 | 0.223 | 1.31 | -0.0196 | 0.342 | -0.384 | -1.69 | 0.386 | 1.76 | -0.594 | 2.13 | -0.84 | 2.19
ATCTCTAGGTAAGACTCGGTTCAGTGAAGAACGC | 0.472 | 0.583 | 0.614 | 0.263 | 1.07 | -0.0579 | -0.0197 | 0.126 | 0.0672 | 0.278 | 2.07 | 1.14 | 0.784 | 0.701 | 0.702 | 0.669 | 1.18 | 0.0867 | 1.5 | 0.192
AGTCACAGTTCATCTAGGTAACGTAAGATATGCT | 2.21 | 2.57 | 1.29 | 1.54 | 0.388 | 2.11 | 1.85 | 1.88 | 0.525 | 1.04 | 0.901 | 2.75 | 1.15 | 1.19 | 0.64 | 2.32 | 1.87 | 1.44 | 0.582 | 2.74
CCTACTGGGCCAAAAAAGTCATTGATGCCGATAA | -0.316 | -0.318 | -0.289 | -0.181 | -0.774 | 0.404 | 0.271 | 0.686 | -0.0301 | 0.41 | 3.32 | 2.23 | -0.158 | -0.274 | 0.205 | -0.303 | -0.213 | -0.0727 | -0.0226 | 0.134
